# Source: the supplement of paper PMC8728848
# Many of the other results were omitted from the sample, so the strongest signals are more common in it than they were.
# B1: CC1G-10077 (Coprinopsis cinerea), A8NDT7 (protein)
# chain: MALNEGVYWIRNSRFTNKVLDLDAANVAKGTSILDFNEHGTFNENHNQLWIVERFQSRDTYLIRSVHSNLVLDLSQGLSANGTPILCWTQHGGTNQQWRIEWVKDDNKTPLYRIVSVATGTAISHNEDDSSAYTVAWSVDDGPKQLWSFDPFVTPLLYRLRVKSTSRVLDLAAASADNGTLALAWEQHTAITKRNQLWWLPYRSGAEEYTIQCLETSTVADLSGGNSGNGTPIYGWQSHGGRNQQWKFEPTSDSGDYYHIKNVEGGSVMDAYMNDSQKRVGGWSNNGGDNQKWLLDPLPSPGPGWVLIQNGGTGKFLCSTPSGDIGTADGPETVYDYSVQWRFIQREYTGVYHVVNRATGAYLRQIGTSMPSIGLAEENDDELKDWWMLETYDNSEIGLASIISRWTGNVLDHYGGVSVQALDNNTENSYRSWAIIPARDWLTSFSLVNGQGGLCLAAQYAREETRLSTTANVNDFHAQWVFRKPSGSSGYTIQNKYNNHYVGGTSARWELVVCCNKYFGIRNTSTQKYLAIEDGQVTFQDQDMTDRKQCWELCSGRATDTSGNDYDLIYMDDDLLEVMIPWVGDKQGDLKHYIEKRATKKPPKDKGGWQLPAAGLIKKPKFNDIRQLLQELIEQWEWDVVNEEREQIQTLVSIDEAEARRLLGRRPHPDIVAAYQRSRSSTLFRIDRQGYFNIAGDRYVNIQGQYGDDSYFHIALPVGVRFGREQIRRFLRDSLDRSTSVTITPTTCKPPSGGPDYNRDPDSDGDNSWIKWTIAVVGTSAIKHSEL
# Tests used:
# Assay in all cases: glycan array binding signal (z-score within array); higher = stronger binding
# Conditions in all cases: glycan notation: IUPAC condensed, linker removed
# [1] = target: Fuc(a1-3)[Gal(b1-4)]GlcNAc(b1-2)Man(a1-3)[Fuc(a1-3)[Gal(b1-4)]GlcNAc(b1-2)Man(a1-6)]Man(b1-4)GlcNAc(b1-4)GlcNAc
# Method in brief: (§1)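 From the Consortium for Functional Glycomics database, 3228 arrays were curated, keeping only those whose protein sequence was available. Binding is given as a within-array Z-score averaged across arrays sharing a protein sequence and across linkers. Negative Z-scores can be read as non-binding.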
# [2] = target: Fuc(a1-3)[Gal(b1-4)]GlcNAc(b1-3)Gal(b1-3)[Fuc(a1-4)]GlcNAc
# Method in brief: as §1
# [3] = target: Fuc(a1-3)[Gal3S(b1-4)]Glc
# Method in brief: as §1
# [4] = target: Fuc(a1-3)[GalNAc(b1-4)]GlcNAc
# Method in brief: as §1
# [5] = target: Gal(a1-3)Gal(b1-3)GlcNAc(b1-6)GalNAc
# Method in brief: as §1
# [6] = target: Gal(a1-3)Gal(b1-4)GlcNAc
# Method in brief: as §1
# [7] = target: Gal(a1-3)Gal(b1-4)GlcNAc(b1-3)GalNAc
# Method in brief: as §1
# [8] = target: Gal(a1-3)Gal(b1-4)[Fuc(a1-3)]GlcNAc
# Method in brief: as §1
# [9] = target: Gal(b1-3)GlcNAc(b1-3)Gal(b1-3)GlcNAc
# Method in brief: as §1
# [10] = target: Gal(b1-3)GlcNAc(b1-3)Gal(b1-4)GlcNAc
# Method in brief: as §1
# [11] = target: Gal(b1-3)GlcNAc(b1-3)Gal(b1-4)[Fuc(a1-3)]GlcNAc
# Method in brief: as §1
# [12] = target: Gal(b1-4)Glc6S
# Method in brief: as §1
# [13] = target: Gal(b1-4)GlcNAc(a1-6)Gal(b1-4)GlcNAc
# Method in brief: as §1
# [14] = target: Gal(b1-4)GlcNAc(b1-2)Man(a1-3)Man(b1-4)GlcNAc(b1-4)GlcNAc
# Method in brief: as §1
# [15] = target: Gal(b1-4)GlcNAc(b1-2)Man(a1-3)[GlcNAc(b1-4)][Gal(b1-4)GlcNAc(b1-2)Man(a1-6)]Man(b1-4)GlcNAc(b1-4)GlcNAc
# Method in brief: as §1
# [16] = target: Gal(b1-4)GlcNAc(b1-2)Man(a1-6)[GlcNAc(b1-2)Man(a1-3)]Man(b1-4)GlcNAc(b1-4)GlcNAc
# Method in brief: as §1
# [17] = target: Gal(b1-4)GlcNAc(b1-3)Gal(b1-4)GlcNAc(b1-3)Gal(b1-4)GlcNAc(b1-2)Man(a1-3)[Gal(b1-4)GlcNAc(b1-3)Gal(b1-4)GlcNAc(b1-3)Gal(b1-4)GlcNAc(b1-2)Man(a1-6)]Man(b1-4)GlcNAc(b1-4)GlcNAc
# Method in brief: as §1
# [18] = target: Gal(b1-4)GlcNAc(b1-3)Gal(b1-4)GlcNAc(b1-3)Gal(b1-4)GlcNAc(b1-2)Man(a1-3)[Gal(b1-4)GlcNAc(b1-3)Gal(b1-4)GlcNAc(b1-3)Gal(b1-4)GlcNAc(b1-2)Man(a1-6)]Man(b1-4)GlcNAc(b1-4)[Fuc(a1-6)]GlcNAc
# Method in brief: as §1
# [19] = target: Gal(b1-4)GlcNAc(b1-3)Gal(b1-4)GlcNAc(b1-3)Gal(b1-4)GlcNAc(b1-2)[Gal(b1-4)GlcNAc(b1-3)Gal(b1-4)GlcNAc(b1-3)Gal(b1-4)GlcNAc(b1-6)]Man(a1-6)[Gal(b1-4)GlcNAc(b1-3)Gal(b1-4)GlcNAc(b1-3)Gal(b1-4)GlcNAc(b1-2)Man(a1-3)]Man(b1-4)GlcNAc(b1-4)[Fuc(a1-6)]GlcNAc
# Method in brief: as §1
# [20] = target: Gal(b1-4)GlcNAc(b1-3)Gal(b1-4)GlcNAc(b1-3)Gal(b1-4)GlcNAc(b1-3)Gal(b1-4)GlcNAc(b1-2)Man(a1-3)[Gal(b1-4)GlcNAc(b1-3)Gal(b1-4)GlcNAc(b1-3)Gal(b1-4)GlcNAc(b1-3)Gal(b1-4)GlcNAc(b1-2)Man(a1-6)]Man(b1-4)GlcNAc(b1-4)[Fuc(a1-6)]GlcNAc
# Method in brief: as §1
# [21] = target: Gal(b1-4)GlcNAc(b1-3)Gal(b1-4)GlcNAc(b1-3)Gal(b1-4)GlcNAc(b1-3)Gal(b1-4)GlcNAc(b1-3)Gal(b1-4)GlcNAc(b1-2)Man(a1-3)[Gal(b1-4)GlcNAc(b1-3)Gal(b1-4)GlcNAc(b1-3)Gal(b1-4)GlcNAc(b1-3)Gal(b1-4)GlcNAc(b1-3)Gal(b1-4)GlcNAc(b1-2)Man(a1-6)]Man(b1-4)GlcNAc(b1-4)GlcNAc
# Method in brief: as §1
# [22] = target: Gal(b1-4)GlcNAc(b1-3)Gal(b1-4)GlcNAc(b1-3)Gal(b1-4)GlcNAc(b1-3)Gal(b1-4)GlcNAc(b1-3)Gal(b1-4)GlcNAc(b1-2)[Gal(b1-4)GlcNAc(b1-3)Gal(b1-4)GlcNAc(b1-3)Gal(b1-4)GlcNAc(b1-3)Gal(b1-4)GlcNAc(b1-3)Gal(b1-4)GlcNAc(b1-6)]Man(a1-6)[Gal(b1-4)GlcNAc(b1-3)Gal(b1-4)GlcNAc(b1-3)Gal(b1-4)GlcNAc(b1-3)Gal(b1-4)GlcNAc(b1-3)Gal(b1-4)GlcNAc(b1-2)Man(a1-3)]Man(b1-4)GlcNAc(b1-4)[Fuc(a1-6)]GlcNAc
# Method in brief: as §1
# [23] = target: Gal(b1-4)GlcNAc(b1-3)[Gal(b1-4)GlcNAc(b1-6)]Gal(b1-4)GlcNAc
# Method in brief: as §1
# [24] = target: Gal(b1-4)GlcNAc(b1-3)[GlcNAc(b1-6)]Gal(b1-4)GlcNAc
# Method in brief: as §1
# [25] = target: Gal6S(b1-3)GlcNAc6S
# Method in brief: as §1
# [26] = target: Gal6S(b1-4)Glc
# Method in brief: as §1
# [27] = target: GalNAc(b1-4)GlcNAc(b1-3)GalNAc(b1-4)GlcNAc
# Method in brief: as §1
# [28] = target: GalNAc(b1-4)GlcNAc6S
# Method in brief: as §1
# [29] = target: GlcNAc(a1-4)Gal(b1-4)GlcNAc(b1-3)Gal(b1-4)GlcNAc
# Method in brief: as §1
# [30] = target: GlcNAc(b1-2)Man(a1-3)[GlcNAc(b1-4)][GlcNAc(b1-2)Man(a1-6)]Man(b1-4)GlcNAc(b1-4)[Fuc(a1-6)]GlcNAc
# Method in brief: as §1
# [31] = target: GlcNAc(b1-3)Gal(b1-4)Glc
# Method in brief: as §1
# [32] = target: GlcNAc(b1-3)Gal(b1-4)GlcNAc(b1-3)Gal(b1-4)GlcNAc(b1-3)Gal(b1-4)GlcNAc(b1-2)Man(a1-3)[GlcNAc(b1-3)Gal(b1-4)GlcNAc(b1-3)Gal(b1-4)GlcNAc(b1-3)Gal(b1-4)GlcNAc(b1-2)Man(a1-6)]Man(b1-4)GlcNAc(b1-4)[Fuc(a1-6)]GlcNAc
# Method in brief: as §1
# [33] = target: GlcNAc(b1-6)Gal(b1-4)GlcNAc
# Method in brief: as §1
# [34] = target: Kdn(a2-3)Gal(b1-4)GlcNAc
# Method in brief: as §1
# [35] = target: Neu5Ac(a2-3)Gal(b1-3)GlcNAc
# Method in brief: as §1
# [36] = target: Neu5Ac(a2-3)Gal(b1-3)GlcNAc(b1-3)Gal(b1-4)GlcNAc
# Method in brief: as §1
# [37] = target: Neu5Ac(a2-3)Gal(b1-3)[Fuc(a1-4)]GlcNAc
# Method in brief: as §1
# [38] = target: Neu5Ac(a2-3)Gal(b1-4)GlcNAc(b1-2)Man
# Method in brief: as §1
# [39] = target: Neu5Ac(a2-3)Gal(b1-4)GlcNAc(b1-3)Gal(b1-4)GlcNAc(b1-3)Gal(b1-4)GlcNAc(b1-2)Man(a1-3)[Neu5Ac(a2-3)Gal(b1-4)GlcNAc(b1-3)Gal(b1-4)GlcNAc(b1-3)Gal(b1-4)GlcNAc(b1-2)Man(a1-6)]GalNAc
# Method in brief: as §1
# [40] = target: Neu5Ac(a2-3)Gal(b1-4)[Fuc(a1-3)]GlcNAc(b1-6)[Gal(b1-3)]GalNAc
# Method in brief: as §1
# [41] = target: Neu5Ac(a2-3)Gal(b1-4)[Fuc(a1-3)]GlcNAc6S
# Method in brief: as §1
# [42] = target: Neu5Ac(a2-6)Gal(b1-3)GlcNAc(b1-3)[Gal(b1-4)GlcNAc(b1-6)]Gal(b1-4)Glc
# Method in brief: as §1
# [43] = target: Neu5Ac(a2-6)Gal(b1-4)GlcNAc(b1-2)Man(a1-3)[Neu5Ac(a2-6)Gal(b1-4)GlcNAc(b1-2)Man(a1-6)]Man(b1-4)GlcNAc(b1-4)GlcNAc
# Method in brief: as §1
# [44] = target: Neu5Ac(a2-8)Neu5Ac(a2-3)[GalNAc(b1-4)]Gal(b1-4)Glc
# Method in brief: as §1
# [45] = target: Neu5Ac(a2-8)Neu5Ac(a2-8)Neu5Ac
# Method in brief: as §1
binder,measurement,setting,value
B1,glycan array binding signal (z-score),[1],-0.467
same,glycan array binding signal (z-score),[2],-0.51
same,glycan array binding signal (z-score),[3],-0.424
same,glycan array binding signal (z-score),[4],-0.4
same,glycan array binding signal (z-score),[5],1.19
same,glycan array binding signal (z-score),[6],0.177
same,glycan array binding signal (z-score),[7],-0.3
same,glycan array binding signal (z-score),[8],0.744
same,glycan array binding signal (z-score),[9],0.08
same,glycan array binding signal (z-score),[10],0.142
same,glycan array binding signal (z-score),[11],0.199
same,glycan array binding signal (z-score),[12],-0.024
same,glycan array binding signal (z-score),[13],3.26
same,glycan array binding signal (z-score),[14],1.15
same,glycan array binding signal (z-score),[15],0.424
same,glycan array binding signal (z-score),[16],3.12
same,glycan array binding signal (z-score),[17],2.19
same,glycan array binding signal (z-score),[18],3.5
same,glycan array binding signal (z-score),[19],3.22
same,glycan array binding signal (z-score),[20],3.19
same,glycan array binding signal (z-score),[21],3.72
same,glycan array binding signal (z-score),[22],3.25
same,glycan array binding signal (z-score),[23],1.18
same,glycan array binding signal (z-score),[24],3.85
same,glycan array binding signal (z-score),[25],-0.314
same,glycan array binding signal (z-score),[26],0.062
same,glycan array binding signal (z-score),[27],4.2
same,glycan array binding signal (z-score),[28],4.35
same,glycan array binding signal (z-score),[29],-0.431
same,glycan array binding signal (z-score),[30],-0.482
same,glycan array binding signal (z-score),[31],-0.371
same,glycan array binding signal (z-score),[32],-0.141
same,glycan array binding signal (z-score),[33],3.18
same,glycan array binding signal (z-score),[34],-0.466
same,glycan array binding signal (z-score),[35],-0.452
same,glycan array binding signal (z-score),[36],-0.476
same,glycan array binding signal (z-score),[37],-0.473
same,glycan array binding signal (z-score),[38],-0.331
same,glycan array binding signal (z-score),[39],-0.417
same,glycan array binding signal (z-score),[40],-0.37
same,glycan array binding signal (z-score),[41],-0.468
same,glycan array binding signal (z-score),[42],0.306
same,glycan array binding signal (z-score),[43],-0.326
same,glycan array binding signal (z-score),[44],-0.233
same,glycan array binding signal (z-score),[45],-0.448
